USP10 inh: blocks human USP10 ubiquitin-rhodamine cleavage; purified USP10, Ub-rhodamine fluorescence, 60 min; 1.1% of 47,000 active; inhibition, % at 20 µM; AID 1645856
USP28 inh: human USP28 deubiquitinase inhibition; Q96RU2; purified USP28, Ub-rhodamine cleavage fluorescence, 30 min; inhibition, % at 25 µM; 3% of 47,000 active; AID 1645857
Target sequence (Q96RU2 whole entry, looked up): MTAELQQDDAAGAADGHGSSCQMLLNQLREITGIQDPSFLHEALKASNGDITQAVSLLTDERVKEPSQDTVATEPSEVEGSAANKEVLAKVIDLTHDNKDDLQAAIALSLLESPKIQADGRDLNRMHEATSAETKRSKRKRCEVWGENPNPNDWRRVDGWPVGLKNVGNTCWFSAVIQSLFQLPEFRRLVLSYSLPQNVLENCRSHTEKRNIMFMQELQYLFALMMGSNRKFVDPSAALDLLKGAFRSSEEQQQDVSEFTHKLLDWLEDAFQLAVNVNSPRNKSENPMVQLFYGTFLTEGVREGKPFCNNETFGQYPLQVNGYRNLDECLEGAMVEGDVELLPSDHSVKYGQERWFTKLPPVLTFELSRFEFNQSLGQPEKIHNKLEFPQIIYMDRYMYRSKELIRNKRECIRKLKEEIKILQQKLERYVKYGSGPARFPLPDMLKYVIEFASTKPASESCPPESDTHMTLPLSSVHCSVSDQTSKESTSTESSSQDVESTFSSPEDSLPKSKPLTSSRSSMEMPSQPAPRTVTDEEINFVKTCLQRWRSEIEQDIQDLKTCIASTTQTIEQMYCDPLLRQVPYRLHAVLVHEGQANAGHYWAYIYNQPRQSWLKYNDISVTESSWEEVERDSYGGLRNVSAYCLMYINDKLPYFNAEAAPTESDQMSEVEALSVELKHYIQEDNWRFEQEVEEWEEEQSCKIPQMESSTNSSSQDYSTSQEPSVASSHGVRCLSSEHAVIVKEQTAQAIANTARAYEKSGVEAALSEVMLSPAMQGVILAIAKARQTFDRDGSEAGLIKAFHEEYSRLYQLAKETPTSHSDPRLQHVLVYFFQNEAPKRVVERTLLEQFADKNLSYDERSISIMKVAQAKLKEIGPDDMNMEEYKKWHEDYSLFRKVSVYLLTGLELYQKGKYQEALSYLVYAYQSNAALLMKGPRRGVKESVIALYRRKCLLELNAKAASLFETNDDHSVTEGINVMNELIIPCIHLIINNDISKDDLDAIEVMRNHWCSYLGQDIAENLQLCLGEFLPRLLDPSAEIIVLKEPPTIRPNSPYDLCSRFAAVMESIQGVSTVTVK
USP8 block: human USP8 deubiquitinase inhibition | P40818 | purified USP8, Ub-rhodamine cleavage fluorescence, 30 min | inhibition, % at 20 µM | 4.2% of 47,000 active | AID 1645853
USP17 inh: inhibitors of human USP17 deubiquitinase; A8MUK1; purified USP17, Ub-rhodamine cleavage fluorescence, 3 h; inhibition, % at 50 µM; 6.5% of 47,000 active
USP30 block: inhibitors of human USP30 deubiquitinase. Q70CQ3. purified USP30, Ub-rhodamine cleavage fluorescence. inhibition, % at 25 µM. 5.3% of 47,000 active. AID 1645860
* marks the source's active call; other numbers are inactive results; . = no result given. Sampled rows, rich in hits. Any-hit rate of the full collection: about 14%. Cut-off read from the data, not from the text of the source: active = inhibition above about 30%; inactive = the rest.

SMILES | USP10 inh | USP28 inh | USP8 block | USP17 inh | USP30 block
CNS(=O)(=O)c1ccc(Nc2ccc3c(c2)OCO3)c([N+](=O)[O-])c1 | 0 | 1 | -31 | 21 | -15
Cc1nn(-c2ccccc2)c2c1c(C)c(CCC(=O)NCc1ccccc1F)c(=O)n2C | -7 | -5 | -15 | -27 | -84
CC1CCN(Cc2nc(Cn3ccn4nc(-c5ccccc5)cc4c3=O)no2)CC1 | -1 | 0 | 0 | -5 | 2
CSC1=N/C(=C/c2ccccc2)C(=O)N1c1ccc(F)c(Cl)c1 | 1 | 14 | 14 | 25 | 33*
O=C(Nc1nc2c(s1)CN(Cc1ccccc1)CC2)c1cc(=O)c2ccccc2o1 | 0 | -55 | -3 | -5 | -23
O=C(Nc1cc(F)c2nc(N3CCOCC3)ccc2c1)C1CCCCC1 | -8 | -8 | 71* | 22 | -38
CC(C)c1ccc(C(C)NC(=O)c2cccc(N(C)C)c2)cc1 (configuration not stated) | 4 | -6 | 2 | 39* | -5
CN(Cc1ccc2c(c1)OCO2)C(C(=O)Nc1ccc(F)cc1)c1ccccc1 (configuration not stated) | 9 | 12 | 17 | 13 | 39*
Cc1ccccc1-c1noc(Cn2nc(C)c(S(=O)(=O)N3CCc4ccccc43)c2C)n1 | -11 | -20 | -9 | -3 | -88
O=C1CC(c2cccc(Cl)c2Cl)c2c(nc(-c3ccccc3)[nH]c2=O)N1 (configuration not stated) | 5 | -7 | 21 | 16 | 24
CCc1cc(C(=O)NCc2cccnc2)nc2cc(-c3ccccn3)nn12 | 3 | 0 | 2 | 0 | 21
Cc1ccc(C(=O)c2cn(CC(=O)Nc3ccccc3)c3ccccc3c2=O)cc1 | 46* | 23 | 97* | 37* | 35*
Cc1cc(C(=O)Nc2ccc3c(c2)OCCO3)no1 | 2 | 63* | -1 | -5 | 0
CC1CCc2c(sc(N)c2C(=O)NC2CCCC2)C1 (configuration not stated) | -9 | -74 | 37* | -32 | -243
O=c1[nH]c(N2CCOCC2)nc2c1CCN(S(=O)(=O)c1ccc(Cl)cc1)CC2 | 0 | 9 | 17 | 12 | 13
Cc1ccc(NC(=O)Cn2c(=O)n(CC(=O)NCc3ccco3)c(=O)c3ccccc32)cc1C | 21 | 44* | 22 | 63* | 45*
CCOc1cc(C2C3=C(CC(C)(C)CC3=O)Nc3onc(C)c32)ccc1O (configuration not stated) | 1 | 12 | 15 | 51* | 45*
NC(=O)C(OC(=O)CSc1ccccc1)c1ccccc1 (configuration not stated) | 3 | 11 | 25 | 11 | 32*
CC(CCc1ccccc1)NC(=O)Cn1c(=O)c2cccn2c2ccccc21 (configuration not stated) | 15 | 15 | -5 | 82* | 19
Nc1c(-c2ccc(Cl)cc2)cnc2nc(N3CCOCC3)nn12 | -3 | -1 | 2 | 3 | 1
O=C(NCc1cccnc1)c1cn(-c2cccc(Cl)c2)nn1 | -2 | 5 | -3 | 24 | 29
Cc1sc2ncnc(OCC(=O)c3ccc(NC(=O)CC(C)C)cc3)c2c1C | 4 | -17 | 30* | -16 | -79
O=C(NCc1ccc(Cl)cc1)c1cc2c(s1)-c1ccccc1OC2 | 44* | 25 | 74* | 87* | 55*
OC(CN1CCN(c2ccccc2F)CC1)c1ccc2c(c1)CCN2 (configuration not stated) | 1 | 2 | 10 | 5 | 12
CN(C)c1cccc(C(=O)N2CCCn3nc(-c4cccnc4)cc3C2)c1 | -2 | 5 | 6 | 3 | 4
SMILES | USP10 inh | USP28 inh | USP8 block | USP17 inh | USP30 block
Cc1ccc(-n2ccn3c(CCC(=O)NCc4ccco4)nnc3c2=O)cc1C | -1 | 8 | -34 | 6 | 14
O=C1CC(CNS(=O)(=O)c2ccc(Br)cc2)CN1c1ccccc1 (configuration not stated) | 2 | 8 | 22 | 11 | 1
COc1ccc(OC)c(NC(=O)c2ccc(C)c(F)c2)c1 | -1 | -1 | -8 | -5 | -8
Cn1c(=O)c2c(SCC(=O)N3CCCC3)nc(-c3ccccc3F)nc2n(C)c1=O | 2 | -9 | -24 | -9 | -11
COc1cccc(NC(=O)c2nnn(-c3ccccc3)c2C(C)C)c1 | 6 | 27 | 16 | 11 | 12
Cc1ccc(NC(=O)c2nnn(CC(=O)Nc3cccc(C)c3C)c2N)cc1C | 36* | 27 | 72* | 27 | 38*
Cc1cccc(C(=O)Nc2c(C)nn(Cc3cccc4ccccc34)c2C)c1 | 0 | 31* | 13 | 24 | 19
O=C(CC1CCCC1)N1CCCC(c2[nH]nc3nccnc23)C1 (configuration not stated) | 3 | 13 | 21 | 18 | 28
Cn1nc(C(=O)N2CCCCC2)c2c1-c1ccsc1CC2 | -2 | . | -5 | 16 | .
O=C(Nc1cnc(-c2cccc(Cl)c2)nc1)C1CCC1 | 3 | 14 | 30* | 10 | 22
CN1[C@@H](CCC(=O)N2CC[C@@H](O)C2)CNC(=O)[C@@H]2[C@H]1CCN2C1CCCCC1 | -3 | -10 | -7 | -7 | -20
O=c1scc(-c2cc3ccccc3o2)n1-c1ccc(Cl)c(Cl)c1 | -10 | -48 | -57 | -9 | -98
Cc1ccc(Nc2nc3c(S(=O)(=O)c4ccc(C(C)C)cc4)nnn3c3ccccc23)cc1 | 0 | 2 | 4 | 21 | 6
COc1ccc(CNc2nn3c(-c4cncc(OC)c4)cnc3s2)cc1 | 4 | 48* | 6 | -1 | 100*
COc1ccc(-c2cc3nc(C)cc(Nc4cccc(C)c4)n3n2)cc1OC | 3 | -13 | -4 | -5 | -16
O=C(Nc1ccc(CN2CCOCC2)cc1)C1CCCN(c2ncccn2)C1 (configuration not stated) | -2 | 4 | 7 | 0 | 14
Cc1c(O)c(O)c(O)c(C=O)c1C=O | -13 | 68* | 4 | 62* | 70*
COc1cccc(OC)c1C(=O)Nc1ccccc1NC(=O)c1c(OC)cccc1OC | -1 | -15 | -39 | -17 | -7
NS(=O)(=O)c1ccc(CCNC(=O)c2nc(-c3ccccc3)n(-c3ccccc3)n2)cc1 | 0 | -5 | -11 | -9 | -27
COc1cc2c(cc1OC)CN(Cc1cc(=O)n3ccsc3n1)CC2 | -12 | -45 | 56* | 11 | -222
O=C(Nc1ccccc1-c1nc2ccccc2[nH]1)c1sc2ccccc2c1Cl | 33* | -6 | 59* | 83* | 4
CN1CCN(c2ccccc2NC(=O)c2cc3c(s2)-c2ccccc2SC3)CC1 | 7 | -2 | 9 | -2 | -2
Cc1ccc(CS(=O)(=O)c2cn(CC(=O)NCc3ccco3)c3ccccc23)cc1 | 3 | 24 | 34* | 37* | 12
COc1ccc(CCNC(=O)CCCCn2c(=O)c3ccccc3n(Cc3cccc(F)c3)c2=O)cc1OC | 2 | 9 | -3 | 60* | 55*
CCN1CCc2c(OCC(=O)Nc3cc(C(F)(F)F)ccc3Cl)cccc2C1=O | -1 | 33* | -55 | 74* | 98*
Cn1c(SCc2ccc(C(C)(C)C)cc2)nc(-c2ccccc2)c1-c1ccccc1 | 11 | 12 | 8 | 19 | 34*

High-throughput results from PubChem BioAssay.
